# According to the supplement of paper PMC8728848:
# The entries come from a sample that favours the strongest signals as a whole.
# B1: NanI (Corynebacterium diphtheriae), C6JSW7 (protein)
# chain: MTNTLESNPMTTTTGALTITFATTCDGPLAHIPHHLDLNIIHGRIQGTTAHRRIDAEDPDGLDDGLPHHLCLSVDTTGTHLFIDGYEAFSTTQTEWFDTSELTLNPHGDLTIIDHQILNHAPTPRQARNLAPAAEPLVWFAGSHLSTRDTQRISHLTHGSLRLLMKTRGTGQGGVAFQAHTINGDLTLEIIDGTLIFSVRCHDEDYVRITAPGRWDDGQIYDVVIVCGRGATDIYVDGQQLIHSPGAAFFNDLSGELSVHIGTAASGVRLFGEVQSGMIYPHVFNHHQVQRLATVEPIATQALFDCLLDGAQSYRIPSLITTDSGVIIAGADKRVSIANDAPNDIDFVLRRSVDGGRTWQPPRTILQLPDTACVTDSVLLQDHTTGRIFAFLDQFPAGIGQPNAAFGTGFDADGNRIGHFADGSTCTMPREVDQLEASFFSDPHTAPPGIVFQHPSCHLWMLTSDDDGLTWSTPRDLTPDVKEEWMRFCGTSPGNGIQLQRDTHAGRLLIPMYYTKGDQFFAAALYSDDHGDTWHRGESPDLEMYESTLVEASDGSVLLWARNQHPSGAVAHARSTDGGHSWSQVTFNPNVPEIFSQPNALRVTNPDGIIFANASQLLPFRGRGVLRMSTNDGASWQHNRVFNPRHYVYQCMTQLPDGSIGLLWEREMQGLFFSIIPMTWIMQGYAL
# Columns and labels:
# Assay in all cases: glycan array binding signal (z-score within array); higher = stronger binding
# Settings in all cases: glycan notation: IUPAC condensed, linker removed
# [1] = target: Fuc(a1-2)Gal(b1-3)GlcNAc(b1-3)[Fuc(a1-3)[Gal(b1-4)]GlcNAc(b1-6)]Gal(b1-4)Glc
# How it was run: (§1)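 Columns mapping to the same glycan were averaged after glycan names were converted to IUPAC-condensed notation. The data come from 3228 arrays in the Consortium for Functional Glycomics database, limited to those with an available protein sequence. Binding is reported as a within-array Z-score averaged across arrays of one protein sequence and across linkers.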
# [2] = target: Fuc(a1-2)Gal(b1-3)GlcNAc(b1-3)[Neu5Ac(a2-6)Gal(b1-4)GlcNAc(b1-6)]Gal(b1-4)Glc
# How it was run: as §1
# [3] = target: Fuc(a1-2)Gal(b1-4)[Fuc(a1-3)]GlcNAc(b1-3)GalNAc
# How it was run: as §1
# [4] = target: Fuc(a1-2)[Gal(a1-3)]Gal(b1-3)GlcNAc(b1-2)Man(a1-3)[Fuc(a1-2)[Gal(a1-3)]Gal(b1-3)GlcNAc(b1-2)Man(a1-6)]Man(b1-4)GlcNAc(b1-4)[Fuc(a1-6)]GlcNAc
# How it was run: as §1
# [5] = target: Fuc(a1-2)[GalNAc(a1-3)]Gal(b1-4)[Fuc(a1-3)]GlcNAc(b1-3)GalNAc
# How it was run: as §1
# [6] = target: Fuc(a1-2)[GalNAc(a1-4)]Gal(b1-4)GlcNAc
# How it was run: as §1
# [7] = target: Fuc(a1-3)[Gal(b1-4)]GlcNAc(b1-2)Man(a1-3)[Fuc(a1-3)[Gal(b1-4)]GlcNAc(b1-2)Man(a1-6)]Man(b1-4)GlcNAc(b1-4)[Fuc(a1-6)]GlcNAc
# How it was run: as §1
# [8] = target: Fuc(a1-3)[Gal(b1-4)]GlcNAc(b1-6)GalNAc
# How it was run: as §1
# [9] = target: Gal(a1-3)Fuc(a1-2)Gal(b1-4)GlcNAc(b1-3)[Gal(a1-3)Fuc(a1-2)Gal(b1-4)GlcNAc(b1-6)]GalNAc
# How it was run: as §1
# [10] = target: Gal(a1-3)Gal(b1-4)[Fuc(a1-3)]GlcNAc
# How it was run: as §1
# Gal(a1-3)GalNAc = target: Gal(a1-3)GalNAc
# How it was run: as §1
# [11] = target: Gal(b1-4)GlcNAc(b1-2)Man(a1-3)[Gal(b1-4)GlcNAc(b1-2)Man(a1-6)]Man(b1-4)GlcNAc(b1-4)[Fuc(a1-6)]GlcNAc
# How it was run: as §1
# [12] = target: Gal(b1-4)GlcNAc(b1-2)[Gal(b1-4)GlcNAc(b1-6)]Man(a1-6)[Gal(b1-4)GlcNAc(b1-2)Man(a1-3)]Man(b1-4)GlcNAc(b1-4)GlcNAc
# How it was run: as §1
# [13] = target: Gal(b1-4)GlcNAc(b1-3)Gal(b1-4)GlcNAc
# How it was run: as §1
# Gal(b1-6)Gal = target: Gal(b1-6)Gal
# How it was run: as §1
# [14] = target: Gal3S(b1-4)[Fuc(a1-3)]Glc6S
# How it was run: as §1
# Gal4S(b1-4)GlcNAc = target: Gal4S(b1-4)GlcNAc
# How it was run: as §1
# Gal6S(b1-4)Glc = target: Gal6S(b1-4)Glc
# How it was run: as §1
# Gal6S(b1-4)GlcNAc = target: Gal6S(b1-4)GlcNAc
# How it was run: as §1
# Glc(a1-4)Glc = target: Glc(a1-4)Glc
# How it was run: as §1
# [15] = target: GlcNAc(a1-4)Gal(b1-3)GlcNAc
# How it was run: as §1
# [16] = target: GlcNAc(a1-4)Gal(b1-4)GlcNAc(b1-3)Gal(b1-4)GlcNAc
# How it was run: as §1
# [17] = target: GlcNAc(a1-4)Gal(b1-4)GlcNAc(b1-3)Gal(b1-4)[Fuc(a1-3)]GlcNAc(b1-3)Gal(b1-4)[Fuc(a1-3)]GlcNAc
# How it was run: as §1
# [18] = target: GlcNAc(b1-3)[GlcNAc(b1-6)]GalNAc
# How it was run: as §1
# Kdn(a2-3)Gal(b1-3)GlcNAc = target: Kdn(a2-3)Gal(b1-3)GlcNAc
# How it was run: as §1
# [19] = target: Man(a1-2)Man(a1-3)[Man(a1-2)Man(a1-6)]Man(a1-6)[Man(a1-2)Man(a1-2)Man(a1-3)]Man
# How it was run: as §1
# [20] = target: Man(a1-2)Man(a1-3)[Man(a1-2)Man(a1-6)]Man(a1-6)[Man(a1-2)Man(a1-2)Man(a1-3)]Man(b1-4)GlcNAc(b1-4)GlcNAc
# How it was run: as §1
# [21] = target: Man(a1-2)Man(a1-6)[Man(a1-3)]Man(a1-6)[Man(a1-2)Man(a1-2)Man(a1-3)]Man(b1-4)GlcNAc(b1-4)GlcNAc
# How it was run: as §1
# [22] = target: Neu5Ac(a2-3)Gal(b1-3)GlcNAc(b1-3)GalNAc
# How it was run: as §1
# [23] = target: Neu5Ac(a2-3)Gal(b1-4)[Fuc(a1-3)]GlcNAc(b1-3)GalNAc
# How it was run: as §1
# [24] = target: Neu5Ac(a2-3)Gal6S(b1-4)[Fuc(a1-3)]GlcNAc
# How it was run: as §1
# [25] = target: Neu5Ac(a2-6)Gal(b1-4)GlcNAc(b1-2)Man(a1-3)[Neu5Ac(a2-6)Gal(b1-4)GlcNAc(b1-2)Man(a1-6)]Man(b1-4)GlcNAc(b1-4)GlcNAc
# How it was run: as §1
# [26] = target: Neu5Ac(a2-6)Gal(b1-4)GlcNAc(b1-2)Man(a1-6)Man(b1-4)GlcNAc(b1-4)GlcNAc
# How it was run: as §1
# [27] = target: Neu5Ac(a2-6)GlcNAc(b1-4)GlcNAc
# How it was run: as §1
# [28] = target: Neu5Ac(a2-6)GlcNAc(b1-4)GlcNAc(b1-4)GlcNAc
# How it was run: as §1
# [29] = target: Neu5Ac9Ac(a2-3)Gal(b1-4)GlcNAc
# How it was run: as §1
binder,measurement,setting,value
B1,glycan array binding signal (z-score),[1],0.007
same,glycan array binding signal (z-score),[2],0.292
same,glycan array binding signal (z-score),[3],6.81
same,glycan array binding signal (z-score),[4],0.442
same,glycan array binding signal (z-score),[5],3.26
same,glycan array binding signal (z-score),[6],-0.77
same,glycan array binding signal (z-score),[7],4.32
same,glycan array binding signal (z-score),[8],3.36
same,glycan array binding signal (z-score),[9],0.813
same,glycan array binding signal (z-score),[10],-1.04
same,glycan array binding signal (z-score),Gal(a1-3)GalNAc,-0.16
same,glycan array binding signal (z-score),[11],0.309
same,glycan array binding signal (z-score),[12],8.52
same,glycan array binding signal (z-score),[13],-0.586
same,glycan array binding signal (z-score),Gal(b1-6)Gal,0.892
same,glycan array binding signal (z-score),[14],-0.197
same,glycan array binding signal (z-score),Gal4S(b1-4)GlcNAc,-0.503
same,glycan array binding signal (z-score),Gal6S(b1-4)Glc,-0.205
same,glycan array binding signal (z-score),Gal6S(b1-4)GlcNAc,-0.815
same,glycan array binding signal (z-score),Glc(a1-4)Glc,-0.173
same,glycan array binding signal (z-score),[15],-0.205
same,glycan array binding signal (z-score),[16],4.05
same,glycan array binding signal (z-score),[17],9.15
same,glycan array binding signal (z-score),[18],-0.477
same,glycan array binding signal (z-score),Kdn(a2-3)Gal(b1-3)GlcNAc,0.075
same,glycan array binding signal (z-score),[19],0.157
same,glycan array binding signal (z-score),[20],-0.074
same,glycan array binding signal (z-score),[21],1.28
same,glycan array binding signal (z-score),[22],-0.319
same,glycan array binding signal (z-score),[23],3.03
same,glycan array binding signal (z-score),[24],-0.34
same,glycan array binding signal (z-score),[25],0.411
same,glycan array binding signal (z-score),[26],-0.415
same,glycan array binding signal (z-score),[27],0.019
same,glycan array binding signal (z-score),[28],-0.157
same,glycan array binding signal (z-score),[29],-0.533
